High-throughput results: PubChem, NMMLSC
Only some compounds are listed: those with a hit (about 1.2% of all), similar ones and a draw of the others.
RGS16-Gao: RGS16-Galphao interaction regulator (human); O15492+P09471; bead-based flow cytometry RGS16-Galphao binding, fluorescence; actives lie on both sides; binding response (% of control), % at 10 µM; 220,000 compounds, 0.38% hits; AID 1441; call rule not given here;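 further: Galphao activated by GDP with aluminum fluoride before binding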
Target sequence (O15492 whole entry, looked up): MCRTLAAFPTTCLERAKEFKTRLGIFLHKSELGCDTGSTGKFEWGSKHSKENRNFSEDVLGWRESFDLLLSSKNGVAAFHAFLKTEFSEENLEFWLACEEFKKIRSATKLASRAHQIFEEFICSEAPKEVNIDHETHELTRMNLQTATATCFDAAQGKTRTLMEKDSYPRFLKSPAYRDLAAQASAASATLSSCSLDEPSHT
Target sequence (P09471 whole entry, looked up): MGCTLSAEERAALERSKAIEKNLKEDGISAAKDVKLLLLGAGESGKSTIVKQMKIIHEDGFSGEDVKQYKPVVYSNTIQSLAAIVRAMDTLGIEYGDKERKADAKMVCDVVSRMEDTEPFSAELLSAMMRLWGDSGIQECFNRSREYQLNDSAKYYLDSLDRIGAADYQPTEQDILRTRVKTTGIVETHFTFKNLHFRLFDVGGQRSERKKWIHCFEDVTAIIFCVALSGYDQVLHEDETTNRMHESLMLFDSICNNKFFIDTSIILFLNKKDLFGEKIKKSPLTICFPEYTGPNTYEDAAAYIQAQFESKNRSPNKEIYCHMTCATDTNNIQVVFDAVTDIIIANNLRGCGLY
RGS7-Gao reg: human RGS7-Galphao interaction regulation | 220,000 compounds, 0.35% hits | binding response (% of control), % at 10 µM | P09471 | Multiplexed bead flow cytometry, RGS7-Galphao binding; actives lie on both sides; in the data active means binding response below about 49% or above about 150%; inconclusive means no clear call, values can overlap the other calls; inactive means in between;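 further: fluorescent Galphao held in activated GDP-AlF4 state binding bead-coupled RGS7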
Target sequence (P09471 whole entry, looked up): as above
RGS8-Gao: regulators of human RGS8-Galphao interaction. P09471. multiplexed bead flow cytometry, RGS8-Galphao binding; actives lie on both sides. response (percent of control binding), % at 10 µM. 220,000 compounds, 0.34% hits. AID 1423; in the data active means response below about 60% or above about 140%; inactive means in between;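 further: Galphao activated as the GDP aluminium fluoride complex binding bead-coupled RGS8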
GSH fluor: GSH bead compound fluorescence profile; fluorescence (KMESF) at 10 µM; GSH beads flow cytometry, compound fluorescence 488/530 nm; active compounds read high; AID 1776; 190,000 compounds, 0.25% hits; in the data active means fluorescence above about 89;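 further: glutathione beads carrying GST-tagged Bcl family fusion proteins plus one bare bead set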
RGS4-Gao reg: modulates binding of RGS4 to human Galphao; P09471; Multiplexed bead flow cytometry; actives lie on both sides; binding response (% of control), % at 10 µM; 220,000 compounds, 0.33% hits; AID 1415; in the data active means binding response below about 49% or above about 150%; inactive means in between;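 further: fluorescent Galphao activated with aluminum fluoride binding bead-coupled RGS4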
Avidin bead fluor: compound fluoresces at 488/530 nm on avidin beads; fluorescence (KMESF) at 10 µM; 220,000 compounds, 0.38% hits; compound fluorescence 488/530 nm, flow cytometry; active compounds read high; in the data active means fluorescence above about 47
Hits are given with their value; n = inactive; u = inconclusive; x = no result shown; ! = a repeat was not active.

SMILES | RGS16-Gao | RGS7-Gao reg | RGS8-Gao | GSH fluor | RGS4-Gao reg | Avidin bead fluor
CCc1nc(SCc2ccccn2)[nH]c(=O)c1C | n | n | n | n | n | n
CCSc1nnc(NC(=O)CSc2nc3c(c(=O)n2-c2ccccc2)SCC3)s1 | n | n | n | 147 | n | n
Cc1ccc(C(=O)CSc2ccccn2)cc1 | n | n | n | n | n | 65
C=CCNS(=O)(=O)c1cccc2cc(C(=O)O)c(O)cc12 | n | n | n | n | n | 50
CCOc1ccccc1OCCCC(=O)N1CCN(S(=O)(=O)c2ccc(C)cc2)CC1 | n | n | n | 256 | n | n
COCCCNC(=O)C1CCN(C(=O)c2cc3sccc3n2Cc2ccc(F)cc2)CC1 | n | n | n | n | n | n
Cc1cnc(NC(=O)CSc2nnc(-c3cccs3)n2C)s1 | n | n | n | 269 | n | n
CCc1ccc2c(c1)c1nc(C)sc1n2CC(=O)OC | n | n | n | n | n | 51
CCOC(=O)C1CCN(C(=O)CSc2ccc(Br)cc2)CC1 | n | n | n | n | n | n
COc1ccc(NC(=O)CCC(=O)OC(C(=O)c2ccccc2)c2ccccc2)cc1 (stereo not drawn) | n | n | n | n | n | 55
Cc1ccnc2nc(C(=O)N3CCN(c4ccc(F)cc4)CC3)nn12 | n | n | n | 249 | n | n
Cc1ccccc1OCC(=O)N(Cc1cccs1)C1CCS(=O)(=O)C1 (stereo not drawn) | n | n | n | n | n | n
CC(=O)Oc1ccc2oc3c(c2c1)C(=O)CCC3 | n | n | n | 260 | n | n
O=C(c1ccco1)N1N=C(c2ccc(Br)cc2)CC1(O)C(F)(F)F (stereo not drawn) | n | u | n | n | n | n
CCc1nnc(NC(=O)CCN2C(=O)CCC2=O)s1 | n | n | n | 264 | n | n
COC(=O)c1ccc(OC(=O)c2ccccn2)cc1 | n | n | n | 269 | n | n
COc1ccc(CCNC(=O)/C=C/c2cc(OC)c(OC)c(OC)c2)cc1OC | n | u | n | n | n | 73
O=C(Nc1ccc(-c2cn3c(n2)SCC3)cc1)c1ccco1 | n | u | n | x | n | n
COc1cc(SC)ccc1C(=O)N(Cc1ccccc1)c1ccccn1 | n | u | n | x | n | 51
CC(=O)/C(CN1CCCCC1)=N\O | n | n | n | n | n | 85
Cc1nc(-c2cccc(Br)c2)ccc1C(=O)O | n | u | n | n | n | n
O=S(=O)(CCSc1ccc(C(F)(F)F)cn1)c1ccc(Cl)cc1 | n | u | n | x | n | n
c1ccc(-c2onc3c2CCCC3)cc1 | n | n | n | 242 | n | n
COc1ccc(CNC(=O)C/C(C)=N/NC(=O)COc2ccc(C)cc2Br)cc1 | n | n | n | n | n | n
O=C1c2ccncc2C(=O)N1CO | -20 | -10 | 8.6 | n | -31 | n
SMILES | RGS16-Gao | RGS7-Gao reg | RGS8-Gao | GSH fluor | RGS4-Gao reg | Avidin bead fluor
COc1ccc(S(=O)(=O)NCc2ccc(C)cc2)cc1 | n | n | n | 263 | n | n
COc1ccc(CNC(=O)c2cnn3c(C(F)F)cc(C)nc23)cc1 | n | n | n | n | n | 94
CCCC(=O)Nc1ccc2nc(SCC(=O)Nc3nccs3)sc2c1 | 15 | 15 | 12 | n | 21 | n
O=C(CN(Cc1ccccc1)S(=O)(=O)c1ccccc1)N1CCOCC1 | n | n | n | n | n | n
CSc1ccccc1NS(=O)(=O)c1ccccc1 | n | n | n | n | n | 48
Cc1ccc(C(=O)NCC(=O)OCC(=O)c2ccc3c(c2)NC(=O)CO3)cc1C | n | n | n | n | n | n
COc1cc(/C=C2\C(=O)N(c3ccc(NC(C)=O)cc3)N=C2c2ccccc2)ccc1O | n | u | n | n | n | 131
CCCCCNC(=O)C1CC(=O)OC12CCCCC2 (stereo not drawn) | n | n | n | n | n | n
CCCC(c1nnnn1Cc1cccs1)N1CCN(C2CCCC2)CC1 (stereo not drawn) | n | n | n | n | n | 117
CCOC(=O)c1ccccc1-c1csc(N)n1 | n | u | n | n | n | n
C=CCN(c1ccccc1OC)S(=O)(=O)c1cccc(C(=O)OCC(=O)c2c[nH]c3ccccc23)c1 | n | n | n | n | n | n
CC(=O)Nc1ccc(S(=O)(=O)NCCCN2CCN(Cc3ccccc3)CC2)cc1Cl | n | u | n | x | n | n
Cc1cc(C(=O)OCc2nnc(-c3ccccc3)o2)c(C)n1-c1ccccc1 | n | n | n | 261 | n | n
CCc1ccc(C2CC(=O)N(c3cccc(F)c3)C3=C2C(=O)OC3)cc1 (stereo not drawn) | n | n | n | n | n | n
COC(=O)c1c(NC(=S)Nc2ccc(C(=O)N3CCOCC3)cc2)sc2c1CCC2 | n | n | n | n | n | n
CCOC(=O)c1sc(Nc2nc(OC)cc(OC)n2)nc1C | n | n | n | n | n | n
O=c1cc(CN2CCN(c3ccccc3O)CC2)nc2sccn12 | n | n | n | 255 | n | n
CCOC(=O)N1CCN(C(=O)Cn2nc(-c3ccc(Cl)cc3)ccc2=O)CC1 | n | n | n | n | n | n
CCCOc1ccc(C2CC(=O)NC2=O)cc1 (stereo not drawn) | n | n | n | n | n | n
COC(=O)Nc1nnc(/C=C/c2ccc(OC)cc2)s1 | n | n | n | n | n | n
NNC(=O)CN1CCN(c2ncc(C(F)(F)F)cc2Cl)CC1 | n | n | n | n | n | n
CCN(CC)C(=O)CSc1nnc2nnc3cc(OC)ccc3n12 | n | u | n | x | n | n
CCC(C)NS(=O)(=O)c1ccc(OCC(=O)Nc2ccc3c(c2)OCO3)cc1 (stereo not drawn) | n | n | n | n | n | n
NNC(=O)c1nc[nH]c1C(=O)Nc1ccccc1[N+](=O)[O-] | n | n | n | n | n | n
COc1ccc(CCNC(=O)CC2COc3ccccc3O2)cc1OC (stereo not drawn) | n | n | n | n | n | 48
SMILES | RGS16-Gao | RGS7-Gao reg | RGS8-Gao | GSH fluor | RGS4-Gao reg | Avidin bead fluor
OCC(O)C(O)C(O)C(O)c1nc2ccccc2[nH]1 (stereo not drawn) | n | u | n | n | n | n
COc1ccc(-c2cc(C#N)nc(N3CCNCC3)n2)cc1 | n | n | n | n | n | 49
COc1cccc(OC)c1OCCCCN1CCCC1 | n | n | n | n | n | 56
CN1C(=O)/C(=N\OC(=O)c2ccccc2Cl)c2ccccc21 | n | n | n | n | n | n
Cc1ccc(-c2nc(-c3cccnc3)no2)cc1 | n | n | n | n | n | 56
COc1cccc(-c2nn(-c3ccccc3)cc2/C=C(/NC(=O)c2ccccc2)C(=O)O)c1 | n | u | n | x | n | n
CC(=O)NNC(=S)NCCc1ccccc1 | n | n | n | n | n | 96
O=C1CCCC(O)=C1C1C2=C(CCCC2=O)OC2=C1C(=O)CCC2 | n | n | n | n | n | n
CN1CCN(c2ccc(Cl)cc2NC(=O)C2COc3ccccc3O2)CC1 (stereo not drawn) | n | n | n | 264 | n | n
